Only some compounds are listed: those with a hit (about 3.3% of all), similar ones and a draw of the others.
Jurkat NFkB inh: inhibitors of the PMA/ionomycin-induced NF-kB reporter in Jurkat cells; PMA/ionomycin-induced NF-kB luciferase reporter, luminescence; inhibition, % at 4 µM; hit rate 0.53% among 330,000; AID 435003; in the data active = inhibition above about 50%
esBAF inh: blocks esBAF chromatin remodeling in mouse ES cells; reporter increase, % at 12.5 µM; AID 602393; Bmi1-luciferase knock-in reporter, 24 h; 100% = twice the neutral-well signal; hit rate 2% among 350,000; in the data active = activation above about 40%;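 also: a rise in the Bmi1 reporter signal indicates esBAF inhibition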
SMARCA2 activ: SMARCA2 function activation, primary screen. MG213 cells, MMTV-luciferase reporter, dexamethasone, overnight. activation, % at 9.1 µM. hit rate 1% among 370,000. AID 652017; in the data active = activation above about 7.8%
Gli-Sufu block: blocks Gli-Sufu signaling in a luciferase reporter; Sufu-KO-LIGHT fibroblasts, Gli luciferase reporter luminescence; inhibition, % at 5 µM; hit rate 0.74% among 340,000;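 active = inhibition above about 55%, limit read from the data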
697 NFkB inh: lowers PMA/ionomycin-induced NF-kB signal in 697 B cells | 697 B-cell NF-kB luciferase reporter, 16 h | inhibition, % at 4 µM | hit rate 0.33% among 330,000; in the data active = inhibition above about 35%
SMARCA2 conf: SMARCA2 activation, confirmation screen; shares compounds with SMARCA2 activ; AID 652260; hit rate 30% among 3,500; MG213 cells, MMTV-luciferase with dexamethasone, luminescence, overnight; MG213 cells expressing E1A, Rb sequestered; DMSO wells 0%, reference activator 100%; activation, % at 9.1 µM;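 active = activation above its plate's cutoff, the mean activation of tested wells plus 3 SD, cut at about 7.9% in these data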
VP16 Luc act: counter-screen for SMARCA2 activators: GAL4-VP16 luciferase reporter activation; shares compounds with SMARCA2 activ; HEK293 GAL4-VP16 pG5luc reporter, luciferase luminescence; scaled: DMSO wells 0%, SAHA wells 100%; activation, % at 9.1 µM; hit rate 41% among 3,500;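 active = activation above the solvent-only control well mean plus 3 SD, averaged across control plates, cut at about 5.2% in these data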
Of the large screens only hits and unclear results are named; the others gave an inactive call (follow-up assays come after a bar, where shown).

CCC(C)(C)C1CCC(=NNC(=S)Nc2cccnc2)CC1 (configuration not stated)	none
Cc1ccc(C(=O)CSc2nc(C)cc(=O)[nH]2)cc1	SMARCA2 activ 8.2 | SMARCA2 conf inactive | VP16 Luc act inactive
COc1ccc(OCc2ccc(/C=N\NC(=O)c3sccc3C)o2)cc1	SMARCA2 activ 8.5 (no result: esBAF inh) | SMARCA2 conf 9.4 | VP16 Luc act inactive
C[C@H](CO)N1C[C@H](C)[C@@H](CN(C)CC2CC2)Oc2ccc(NS(=O)(=O)c3ccc(F)cc3)cc2CC1=O	none (no result: Jurkat NFkB inh, SMARCA2 activ, Gli-Sufu block, 697 NFkB inh)
O=C(CS(=O)(=O)c1ccccc1)N1CCc2ccccc21	SMARCA2 activ 10 (no result: esBAF inh) | SMARCA2 conf 8.5 | VP16 Luc act 9.8
COc1ccc(C2=Nc3ccccc3N(C(=O)c3ccncc3)C2C(=O)NC(C)C)cc1 (configuration not stated)	SMARCA2 activ 9.7 (no result: Jurkat NFkB inh, esBAF inh, Gli-Sufu block, 697 NFkB inh) | SMARCA2 conf inactive | VP16 Luc act inactive
N=C1C(c2nc3ccccc3[nH]2)=C(O)CN1c1ccccc1	esBAF inh 62.7, SMARCA2 activ 8.2 | SMARCA2 conf 9.0 | VP16 Luc act 7.4
COc1ccccc1-c1cn(CC[C@H]2CC[C@@H](NC(=O)c3ccccc3F)[C@@H](CO)O2)nn1	none (no result: Jurkat NFkB inh, SMARCA2 activ, Gli-Sufu block, 697 NFkB inh)
O=C(O)C1C(C(=O)Nc2ccc(Cl)cc2)C2C=CC1C21CC1 (configuration not stated)	SMARCA2 activ 8.7 (no result: esBAF inh) | SMARCA2 conf inactive | VP16 Luc act inactive
COc1ccc(NC(=O)c2cc3ccccn3n2)cc1	SMARCA2 activ 10.3 | SMARCA2 conf inactive | VP16 Luc act 11.6
COc1cccc(C2=NC(C)(C)NC(c3ccccc3O)C2)c1 (configuration not stated)	none (no result: esBAF inh)
Cc1cc(C(=O)COC(=O)c2ccc(Br)o2)c(C)n1C	esBAF inh 45, SMARCA2 activ 9.7 | SMARCA2 conf 15 | VP16 Luc act 6.5
CN1CCc2c(C#N)c(N3CCOCC3)nc(NCC3CCCO3)c2C1 (configuration not stated)	SMARCA2 activ 12.4 (no result: esBAF inh) | SMARCA2 conf inactive | VP16 Luc act inactive
O=C(C[C@H]1CC[C@H](NS(=O)(=O)c2ccccc2)[C@@H](CO)O1)N1CCc2ccccc2C1	none (no result: Jurkat NFkB inh, SMARCA2 activ, Gli-Sufu block, 697 NFkB inh)
O=C(C[C@H]1CC[C@H](NC(=O)CCN2CCCCC2)[C@@H](CO)O1)NCc1ccc(Cl)c(Cl)c1	none (no result: Jurkat NFkB inh, SMARCA2 activ, Gli-Sufu block, 697 NFkB inh)
NC(=S)NN=Cc1nccc2c(N)cccc12	SMARCA2 activ 8.3 (no result: Jurkat NFkB inh, Gli-Sufu block, 697 NFkB inh) | SMARCA2 conf inactive | VP16 Luc act inactive
COc1ccc(OCC(=O)Nc2nnc(C)s2)cc1	none
CCNC(=O)C[C@H]1CC[C@H]2[C@@H](COc3ccc(NC(=O)NC(C)C)cc3C(=O)N2C)O1	none (no result: Jurkat NFkB inh, SMARCA2 activ, Gli-Sufu block, 697 NFkB inh)
OC(c1ccccc1)c1nc(-c2ccc(Cl)cc2)cs1 (configuration not stated)	none (no result: Jurkat NFkB inh, Gli-Sufu block, 697 NFkB inh)
O=C(NCCc1c[nH]c2ccccc12)c1cc2sccc2n1Cc1ccccc1	none
CC(=O)Oc1oc(-c2ccccc2)nc1/C=N/c1ccccn1	SMARCA2 activ 8.1 | SMARCA2 conf inactive | VP16 Luc act 8.1
CCCCC(CC)CO (configuration not stated)	none
O=C(c1cc(COc2ccc3ncccc3c2)on1)N1CCC(O)CC1	none
CNc1cncc(-c2ccc(F)cc2F)n1	SMARCA2 activ 10.3 (no result: Jurkat NFkB inh, Gli-Sufu block, 697 NFkB inh) | SMARCA2 conf inactive | VP16 Luc act inactive
O=C(Oc1c(CN2CCOCC2)cc(Cl)c2cccnc12)c1ccccc1Cl	SMARCA2 activ 19.4 | SMARCA2 conf inactive | VP16 Luc act inactive
CCN(CC)C(=O)Oc1ccc2c(=O)c(-c3ccccc3)coc2c1	SMARCA2 activ 13 | SMARCA2 conf inactive | VP16 Luc act 11
CCCOC(=O)c1cc(-c2ccc(C=O)o2)ccc1Cl	none (no result: esBAF inh)
COc1ccc(NC(=S)NNC(=O)c2cccs2)cc1	SMARCA2 activ 8.8 (no result: esBAF inh) | SMARCA2 conf inactive | VP16 Luc act inactive
Cc1ccc(CN(C(=O)c2cc3ccccc3oc2=O)C2CCS(=O)(=O)C2)cc1 (configuration not stated)	SMARCA2 activ 8.7 | SMARCA2 conf inactive | VP16 Luc act inactive
Cc1ccc(C)c(OCc2cc(C(=O)N3CCN(c4ccccc4)CC3)no2)c1	none (no result: esBAF inh)
COc1ccc(Nc2nc(N)c3ccccc3n2)c(OC)c1	SMARCA2 activ 10.8 | SMARCA2 conf 9.0 | VP16 Luc act 7.5
CC(C)NC(=O)Nc1ccc2c(c1)C(=O)N([C@@H](C)CO)C[C@H](C)[C@H](CN(C)S(=O)(=O)c1ccc(F)cc1)O2	none (no result: Jurkat NFkB inh, SMARCA2 activ, Gli-Sufu block, 697 NFkB inh)
O=C(/C=C/c1ccc(Cl)cc1)Nc1cc(S(=O)(=O)N2CCOCC2)ccc1N1CCOCC1	SMARCA2 activ 8.2 | SMARCA2 conf inactive | VP16 Luc act inactive
CC(C)[C@H](NC(=O)Nc1cccc(C(F)(F)F)c1)C(=O)O	none
Cc1cc(OCC(=O)NC(C)C)cc(C)c1Cl	SMARCA2 activ 11 | SMARCA2 conf inactive | VP16 Luc act inactive
COc1cc(N)c(Cl)cc1C(=O)OCC(=O)N1c2ccccc2NC(=O)C1(C)C	SMARCA2 activ 9.1 | SMARCA2 conf inactive | VP16 Luc act inactive
CNc1nc(N)c([N+](=O)[O-])c(Nc2cccc(Cl)c2)n1	SMARCA2 activ 8.3 (no result: esBAF inh) | SMARCA2 conf inactive | VP16 Luc act inactive
COCC(=O)N1C[C@H]2[C@@H](c3ccccc31)[C@H](CO)N2C(=O)C1CCCCC1	none (no result: Jurkat NFkB inh, SMARCA2 activ, Gli-Sufu block, 697 NFkB inh)
COc1cc(/C=N/NC(=O)c2ccc(COc3cc(C)ccc3C(C)C)cc2)cc(OC)c1O	none (no result: esBAF inh)
COc1ccccc1C(=O)OCc1cc(=O)n2ccsc2n1	none (no result: esBAF inh)
COc1cccc(C2N=C(c3ccccc3C)NO2)c1OC (configuration not stated)	SMARCA2 activ 8.0 | SMARCA2 conf inactive | VP16 Luc act inactive
C[C@@H]1CCCCO[C@H](CN(C)S(=O)(=O)c2cccs2)[C@@H](C)CN([C@@H](C)CO)C(=O)c2cc(NS(=O)(=O)c3ccc(F)cc3)ccc2O1	none (no result: Jurkat NFkB inh, SMARCA2 activ, Gli-Sufu block, 697 NFkB inh)
O=C(COc1ccc([N+](=O)[O-])cc1)Nc1cc(C(=O)O)cc(C(=O)O)c1	none
C[C@H]1CCCCO[C@@H](CN(C)C)[C@@H](C)CN([C@@H](C)CO)C(=O)c2cc(NS(C)(=O)=O)ccc2O1	none (no result: Jurkat NFkB inh, SMARCA2 activ, Gli-Sufu block, 697 NFkB inh)
C[C@@H]1CCCCO[C@H](CN(C)C)[C@H](C)CN([C@H](C)CO)C(=O)c2cc(NS(=O)(=O)c3cccs3)ccc2O1	none (no result: Jurkat NFkB inh, SMARCA2 activ, Gli-Sufu block, 697 NFkB inh)

Screening results from PubChem.
